{"source": "PubChem BioAssay AID540333", "about": "(Southern Research Specialized Biocontainment Screening …, 2011)", "note": "Among all 10,000 compounds or so, about 320 (3.2%) were called active. The full list was thinned out, with actives kept by preference. Unmarked numbers belong to inactive results. Rule as the data show it: active = CPE inhibition mostly above about 9.1% (no sharp cut-off); inactive = mostly below about 7.2%."}
{"assay": "antivirals protecting cells from dengue CPE – CPE readout, HTS (AID 540333)", "settings": "Dengue virus CPE inhibition in host cells, at 20 µM; stronger effect = higher value"}
{"smiles": "O=C(CCc1ccc(Oc2cc([N+](=O)[O-])cc([N+](=O)[O-])c2)cc1)N1CCCCCC1", "CPE inhibition": "12.4% (active)"}
{"smiles": "CC(C)(C)OC(=O)N1CCC(NC(=O)c2ncn(Cc3ccccc3)c2C(=O)NC2CCN(C(=O)OC(C)(C)C)CC2)CC1", "CPE inhibition": "39.3% (active)"}
{"smiles": "COC(=O)N1[C@H](C)C=C[C@]1(Cc1ccccc1)C(=O)NCCCNc1ncc(C(F)(F)F)cc1Cl", "CPE inhibition": "9.39% (active)"}
{"smiles": "CC(=O)c1ccc(NC(=O)/C=C/c2ccc(C)cc2)cc1", "CPE inhibition": "4.66%"}
{"smiles": "CCOc1ccc(S(=O)(=O)c2c(C(=O)c3ccc(C)cc3)cnc3cc4c(cc23)OCCO4)cc1", "CPE inhibition": "3.02%"}
{"smiles": "Cc1cccc(Nc2nnc(SCC(=O)NC3CCCc4ccccc43)s2)c1C", "note": "(configuration not stated)", "CPE inhibition": "14.5% (active)"}
{"smiles": "O=C(/C=C/c1ccco1)NC(=S)Nc1nc(-c2ccc(Cl)cc2)cs1", "CPE inhibition": "1.57%"}
{"smiles": "Cc1cc(C(=O)COc2ccc(C#N)cc2)c(C)n1-c1ccc2c(c1)OCO2", "CPE inhibition": "9.11%"}
{"smiles": "COc1ccc(S(=O)(=O)N2CCOCC2)cc1NC(=O)c1cc2c(s1)CCCC2", "CPE inhibition": "0.62%"}
{"smiles": "Cc1ccc(/C=N/NS(=O)(=O)c2ccc([N+](=O)[O-])cc2)o1", "CPE inhibition": "inactive"}
{"smiles": "Cc1cccc([C@@H]2[C@@H]3C(=O)N(Cc4ccccc4)C(=O)[C@@H]3[C@]3(Cc4ccccc4)C(=O)N(c4ccccc4)C(=O)N23)c1", "CPE inhibition": "0.915%"}
{"smiles": "CCCCCC(=O)Nc1ccccc1N1CCOCC1", "CPE inhibition": "0.445%"}
{"smiles": "CCOc1cccc(/C=N/NC(=S)Nc2cc(S(=O)(=O)N3CCOCC3)ccc2N2CCOCC2)c1O", "CPE inhibition": "inactive"}
{"smiles": "Cc1cccc(-n2c(Cc3ccccc3)nnc2SCc2ccc([N+](=O)[O-])cc2)c1", "CPE inhibition": "14.3% (active)"}
{"smiles": "Cc1ccc(NC(=O)CNc2ccc(Cl)cc2F)cc1", "CPE inhibition": "0.58%"}
{"smiles": "O=C(CN1CCOCC1)NN=C1CCCCCCCCCCC1", "CPE inhibition": "inactive"}
{"smiles": "COc1cc(NC(=O)CSc2nc3c(C)ccc(C)c3cc2C)c(C(=O)O)cc1OC", "CPE inhibition": "inactive"}
{"smiles": "CCSc1ccc([C@@H]2[C@@H]3C(=O)N(C)C(=O)[C@@H]3[C@]3(C(=O)OC)CCCCN23)cc1", "CPE inhibition": "inactive"}
{"smiles": "O=S(=O)(c1ccccc1)N1CCN(C(=S)Nc2ccc(F)cc2)CC1", "CPE inhibition": "1.81%"}
{"smiles": "CCn1c(C)nc2cc(C(=O)NNC(=S)Nc3ccc(Cl)cc3Cl)ccc21", "CPE inhibition": "inactive"}
{"smiles": "O=C(Cc1cccs1)N/N=C/c1ccco1", "CPE inhibition": "0.08%"}
{"smiles": "c1ccc(-c2c3ccccc3nc3[nH]c4ccccc4c23)cc1", "CPE inhibition": "23.8% (active)"}
{"smiles": "COc1ccc2[nH]c(=O)c(CN(Cc3cccs3)C(=S)Nc3cccc(C)c3)cc2c1", "CPE inhibition": "9.5% (active)"}
{"smiles": "CCOC(=O)N1CCC(N2Cc3cccc(C(=O)N4CC(C)CC(C)C4)c3C2=O)CC1", "note": "(configuration not stated)", "CPE inhibition": "inactive"}
{"smiles": "COc1ccc([C@H]2CC(=O)C=C(c3cc(C(F)(F)F)cc(C(F)(F)F)c3)C2)cc1", "CPE inhibition": "inactive"}
{"smiles": "O=C(NNc1nc(-c2ccc(Cl)cc2)cs1)c1ccco1", "CPE inhibition": "inactive"}
{"smiles": "CCOC(=O)[C@@H]1[C@H]2COc3cc(OC)ccc3[C@H]2N2C(=O)N(c3ccc(F)cc3)C(=O)[C@@]12C", "CPE inhibition": "2.49%"}
{"smiles": "CN(C)c1ccc(N=Nc2ccccc2C(=O)OCC(=O)NCC2CCCCC2)cc1", "CPE inhibition": "0.995%"}
{"smiles": "Cc1ccc(NC(=O)COC(=O)c2ccccc2Nc2ccccc2)cc1", "CPE inhibition": "1.36%"}
{"smiles": "CCOc1ccc(/C=C2\\SC(N3CCc4ccccc4C3)=NC2=O)cc1", "CPE inhibition": "17.6% (active)"}
{"smiles": "COC(=O)[C@@]1(Cc2ccc(F)cc2)[C@H]2c3cc(C(=O)N(C)C)n(C[C@H](O)CO)c3C[C@H]2CN1C(=O)c1ccccc1", "CPE inhibition": "0.25%"}
{"smiles": "COc1cccc(SCc2noc(C(=O)NCCN(C)C)c2C(=O)NCCN(C)C)c1", "CPE inhibition": "0.54%"}
{"smiles": "CCN(CC)c1ccc(/C=N/NC(=S)NCc2ccccc2)c(O)c1", "CPE inhibition": "inactive"}
{"smiles": "CCOC(=O)NC(NC(=S)Nc1ccccc1OC)C(Cl)(Cl)Cl", "note": "(configuration not stated)", "CPE inhibition": "1.97%"}
{"smiles": "COc1cc2cc(CCOC(=O)c3ccco3)oc(=O)c2cc1OC", "CPE inhibition": "0.275%"}
{"smiles": "Cc1nnc(SCC(=O)NC(C)(C)C)n1C1CCCCC1", "CPE inhibition": "inactive"}
{"smiles": "Cc1ccc(O)c(-c2cc(C(=O)Nc3ccc(S(=O)(=O)Nc4nc(C)cc(C)n4)cc3)[nH]n2)c1", "CPE inhibition": "inactive"}
{"smiles": "COC(=O)NNC(=O)COc1ccc2ccccc2c1Br", "CPE inhibition": "inactive"}
{"smiles": "O=[N+]([O-])c1ccc2nc(-c3ccccc3)cc(-c3ccccc3)c2c1", "CPE inhibition": "1.14%"}
{"smiles": "CNC(=S)N(Cc1cccs1)Cc1cc2cc(OC)ccc2[nH]c1=O", "CPE inhibition": "inactive"}
{"smiles": "O=C(C[n+]1cc(-c2ccccc2)n2c1CCC2)N1c2ccccc2Sc2ccccc21", "CPE inhibition": "2.94%"}
{"smiles": "CCNC(=S)N1CCN(CC(=O)Nc2ccc(Br)cc2)CC1", "CPE inhibition": "2.06%"}
{"smiles": "Cc1ccc(NC(=O)c2cc(S(=O)(=O)NCCc3ccccc3)ccc2F)cc1Cl", "CPE inhibition": "2.79%"}
{"smiles": "O=C(COC(=O)CC(c1ccccc1)c1ccccc1)Nc1cccc(F)c1", "CPE inhibition": "inactive"}
{"smiles": "COC(=O)c1c(NC(=O)CN(c2ccccc2)S(C)(=O)=O)sc2c1CCCC2", "CPE inhibition": "18% (active)"}
{"smiles": "COC(=O)C1=C(C)N(Cc2ccccc2)C(=O)N[C@H]1c1cccc(F)c1", "CPE inhibition": "0.125%"}
{"smiles": "COc1ccc([C@@H]2[C@@H]3C(=O)N(C(C)(C)C)C(=O)[C@@H]3[C@]3(C)C(=O)N(c4ccc(C)cc4)C(=O)N23)cc1", "CPE inhibition": "inactive"}
{"smiles": "CC1=NN(c2ccccc2)C(=O)/C1=C/c1ccc[nH]1", "CPE inhibition": "inactive"}
{"smiles": "CCNC(=S)Nc1cc(Cl)ccc1Oc1ccccc1", "CPE inhibition": "1.55%"}
{"smiles": "O=C(N/N=C/c1cccc(O)c1)c1ccc(COc2ccccc2Br)cc1", "CPE inhibition": "3.17%"}
{"smiles": "Cc1ccc(-n2nc(C)c(C3(O)C(=O)N(C(C)C)c4ccccc43)c2N)cc1", "note": "(configuration not stated)", "CPE inhibition": "inactive"}
{"smiles": "Nc1nccnc1C(=O)OCC(=O)Nc1cccc(S(=O)(=O)N2CCCCC2)c1", "CPE inhibition": "inactive"}
{"smiles": "CC(C)(C)c1ccc(S(=O)(=O)N2CCCCC2)cc1", "CPE inhibition": "9.75% (active)"}
{"smiles": "O=C(C[n+]1cc(-c2ccc(Cl)cc2)n2c1CCC2)N1c2ccccc2Sc2ccccc21", "CPE inhibition": "2.13%"}
{"smiles": "Cc1c(Cl)cccc1NCC(=O)Nc1ccc(Cl)cc1F", "CPE inhibition": "4.37%"}
{"smiles": "COc1ccc(-c2nc3ccccn3c2/N=C/c2ccc(OC)c(OC)c2)cc1O", "CPE inhibition": "0.31%"}
{"smiles": "O=C(/C=C/c1cccc(Cl)c1)NCc1ccncc1", "CPE inhibition": "0.12%"}
